Measurements published in PubChem BioAssay (NCI).
About 83,000 compounds went through this panel and 20% of them were active in at least one assay; those are over-represented in the sample as a whole.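 Step 1: grow cells in 96-well plates. Step 2: add test compound at a single concentration. Step 3: incubate 48 h. Step 4: record percent growth.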 Unmarked numbers belong to inactive results. Activity calls are given as the source filed them. The calls were made as follows: active = growth percent below 10; inactive = the rest.

How the values were obtained:
Assay in all cases: NCI-60 one-dose screen, 48 h (100 = growth as untreated, 0 = no growth, -100 = all killed)
Conditions in all cases: 10 µM unless noted
[1] = test system: DU-145 prostate
[2] = test system: K-562 leukemia
[3] = test system: MALME-3M melanoma
[4] = test system: MDA-MB-231 breast
[5] = test system: RXF 393 renal
[6] = test system: SF-268 CNS
[7] = test system: SF-295 CNS
[8] = test system: SF-539 CNS
[9] = test system: UACC-257 melanoma
[10] = test system: M14 melanoma
[11] = test system: HCT-15 colon
[12] = test system: HT29 colon
[13] = test system: SNB-75 CNS
[14] = test system: SNB-19 CNS
[15] = test system: U251 CNS
[16] = test system: PC-3 prostate
[17] = test system: SK-MEL-5 melanoma
[18] = test system: LOX IMVI melanoma
[19] = test system: SK-MEL-28 melanoma
[20] = test system: UACC-62 melanoma

| SMILES | growth [1] | growth [2] | growth [3] | growth [4] | growth [5] | growth [6] | growth [7] | growth [8] | growth [9] | growth [10] | growth [11] | growth [12] | growth [13] | growth [14] | growth [15] | growth [16] | growth [17] | growth [18] | growth [19] | growth [20] |
| --- | --- | --- | --- | --- | --- | --- | --- | --- | --- | --- | --- | --- | --- | --- | --- | --- | --- | --- | --- | --- |
| Cc1cccc(NC(=O)CSc2nc3ccc([N+](=O)[O-])cc3[nH]2)c1 | 85% | 66.5% | 62.2% | 97.3% | 89% | 87.8% | 62.7% | 87.1% | 70.9% | 79.9% | 75.1% | 90.4% | 70% | 80.3% | 74.5% | 75.1% | 52% | 81.4% | 80.7% | – |
| Cc1ccc(C)c(-n2c(-c3ccc(Br)cc3)csc2=NC(=O)c2ccccc2F)c1 | 102% | 23.9% | 73.9% | 84.1% | 81.8% | 99.6% | 73% | 89% | 57% | 81.3% | 57.9% | 55.5% | 84.6% | 93.7% | 46.4% | 22.7% | 46.9% | 76.9% | 96.6% | – |
| CCOC(=O)C1CCN(c2ccc(N3C[C@@H](CNCc4ccc(C(=N)N)cc4)OC3=O)cc2)CC1 | 98.6% | 99.3% | 83.1% | 99.8% | 99.7% | 100% | 101% | 94.4% | 102% | 94.7% | 102% | 105% | 83.8% | 98.9% | 104% | – | 103% | 96.4% | 105% | 97.3% |
| Cc1ccc2[nH]c(-c3ccc(S(C)(=O)=O)cc3)c(/C=N/N=C(N)N)c2c1 | 48% | 26.3% | 52.4% | 67.6% | 66.8% | 62.1% | 43.2% | 59.5% | 43.1% | 32.5% | 35.3% | 16.7% | 65.4% | 57.1% | 33.4% | 39.9% | 29.1% | 47.3% | 71.2% | – |
| COc1cc(C(=O)c2c(N)ncn2-c2ccccc2)cc(OC)c1OC | 100% | 76.4% | 106% | 103% | 86.8% | 101% | 91% | 87% | 109% | 96.1% | 82.6% | 93.7% | 90.7% | 89.6% | 95% | – | 89.5% | 91.9% | 91.7% | 70.3% |
| COc1cc(/C=N/Nc2ccccc2F)cc(OC)c1OC | 106% | 48.5% | 99% | 81.5% | 123% | 83.2% | 98.1% | 99.3% | 116% | 96.5% | 89.2% | 93.6% | 103% | 98.3% | 93.3% | – | 102% | 65.7% | 110% | 65.7% |
| CCOC(=O)Nc1nc2ccc(SCC(C)C)cc2s1 | 42.2% | 18% | 32.4% | 40.6% | -3.43% (active) | 45.2% | 26.1% | 12.3% | 55% | 25.8% | 25.5% | 9.7% (active) | 74.3% | 49.9% | 34.3% | – | 34.1% | 36.3% | 62.3% | 17.3% |
| O=C1/C(=C/c2ccccc2[N+](=O)[O-])COc2ccc(O)cc21 | 18.1% | 14.8% | -56.9% (active) | -16.2% (active) | -9.95% (active) | 58.8% | 81.1% | -49.9% (active) | 0.865% (active) | -10.9% (active) | -8.7% (active) | -20.8% (active) | 43.2% | 62.7% | – | 4.19% (active) | 59.1% | -66.1% (active) | -5.79% (active) | 2.16% (active) |
